Measured values as given in PubChem BioAssay.
Unmarked numbers belong to inactive results. Activity calls are given as the source filed them.

Test: PSAC antagonists in infected red cells, primary screen, cell-based, P. falciparum Indochina, OD700, 1 h (AID 1154)
Details: P. falciparum Indochina infected RBC osmotic lysis, higher = more signal, called active from +8 up or from −8 down

Q: With `CC(C)C(=C=CC[C@H](O)c1ccc(OCCO)cc1)C[C@H](O)c1cc(Cl)cc(Cl)c1O` as the compound, how does the z-score read?
A: 19.4 (active)

Q: Which z-score does the source give for `C=C(COC)/C(=C/C[C@@H](OC(=O)c1ccncc1)c1ccc(OCCO)cc1)c1cnc2ccccc2c1` here?
A: 23.1 (active)

Q: With `CC(C)CN1C(=O)[C@@]2(c3ccc([N+](=O)[O-])cc3)CC(=O)N(CC34CC5CC(CC(C5)C3)C4)[C@@H]2c2ccc(CO)cc21` as the compound, how does the z-score read?
A: 1.17

Q: Which z-score does the source give for `C=C(CCCC)/C(=C/C[C@@H](OC(C)=O)c1ccc(CO)o1)c1cc(C(=O)OC)ccc1OC` here?
A: 9.64 (active)

Q: With `C=C(C(=O)CC[C@H](OC(=O)c1cccnc1)c1ccc(CO)o1)C(C)C` as the compound, how does the z-score read?
A: 1.73

Q: With `CCOc1cc(C(O)C2C=CC3C(=O)N(C4CCCCC4)C(=O)C3N2Nc2ccc(OC)cc2)ccc1O` (stereo unspecified) as the compound, how does the z-score read?
A: 6.34

Q: For `CN(C)CCCNC(=O)[C@@H]1c2ccccc2C(=O)N(CC23CC4CC(CC(C4)C2)C3)[C@H]1c1ccc(CO)cc1`, which z-score is on record?
A: 1.1

Q: For `NC(=O)N1C(=O)C2C(C1=O)C1C=C(CCCO)C2C(c2cccs2)N1Cc1cc2c(cc1Br)OCO2` (stereo unspecified), which z-score is on record?
A: 17.7 (active)

Q: For `[N-]=[N+]=NCc1ccccc1[C@H]1OC(c2ccc(OCCCO)cc2)=N[C@@]1(CCS(=O)(=O)c1ccccc1)C(N)=O`, which z-score is on record?
A: 24.1 (active)

Q: Which z-score does the source give for `CC(C)(C)OC(=O)CC[C@]1(C(=O)O)N=C(c2ccc(OCCCO)cc2)O[C@H]1c1ccccc1` here?
A: 11.9 (active)

Q: Which z-score does the source give for `COc1ccc([Si](C)(C)[C@@H]2[C@@H](CCO)O[C@]3(C(=O)N(Cc4cccc(N5C(=O)c6cccc7cccc5c67)c4)c4ccccc43)[C@H]2C)cc1` here?
A: 3.33

Q: With `COC1(C)CN(Cc2ccccc2Br)[C@H](/C=C/c2ccccc2)[C@H](Cc2ccccc2)O1` (stereo partly specified) as the compound, how does the z-score read?
A: 0.787

Q: For `CN(C)C(=O)[C@@]1(Cc2ccccc2N=[N+]=[N-])COC(c2ccc(OCCCO)cc2)=N1`, which z-score is on record?
A: 26.3 (active)

Q: Which z-score does the source give for `CC(C)N1CC=CC23O[C@@H]4C=CCCOC(=O)C4[C@H]2C(=O)N(CCO)[C@@H]3C1=O` (stereo partly specified) here?
A: 0.326

Q: Which z-score does the source give for `C=C[C@@H](C)[C@H](OC(=O)Nc1ccc(SC)cc1)c1ccc(OCCO)cc1` here?
A: 27.9 (active)

Q: With `COC(=O)[C@@]1(Cc2ccc(OC)cc2)[C@H]2c3cc(C(=O)N(C)C)n(CCc4c[nH]c5ccc(O)cc45)c3C[C@H]2CN1C(=O)c1ccccc1` as the compound, how does the z-score read?
A: 4.25

Q: With `COc1cc2c(cc1OC)CN(C(=O)[C@H]1[C@@H]3C(=O)O[C@@H](c4ccccc4)[C@@H](c4ccccc4)N3[C@@H](c3ccc(OCCO)cc3)[C@]13C(=O)Nc1ccc(C#CCCO)cc13)CC2` as the compound, how does the z-score read?
A: 2.66

Q: For `COc1cc(CO)cc(I)c1O[C@H]1C=C(C(=O)NCCO)C[C@@H](N(CC2CCCCC2)C(=O)c2ccc(C(F)(F)F)cc2)[C@@H]1O`, which z-score is on record?
A: 1.05

Q: With `COC(=O)[C@@]1(Cc2ccc(F)cc2)[C@H]2c3cc(C(=O)N4CCCC4)n(CCc4c[nH]c5ccc(OC)cc45)c3C[C@H]2CN1C(=O)c1ccccc1` as the compound, how does the z-score read?
A: 4.03

Q: With `COCC(=C=CC[C@H](O)c1ccc(OCCO)cc1)C[C@H](O)COCc1ccccc1` as the compound, how does the z-score read?
A: 16.5 (active)

Q: For `CC=CC(O)C1C=CC2C(=O)N(C)C(=O)C2N1N1CCCCC1` (stereo unspecified), which z-score is on record?
A: 0.974

Q: Which z-score does the source give for `[N-]=[N+]=NCc1ccccc1C[C@]1(C(=O)NCC(O)CO)N=C(c2ccc(OCCCO)cc2)O[C@H]1c1ccccc1CN=[N+]=[N-]` (stereo partly specified) here?
A: 19.3 (active)

Q: Which z-score does the source give for `NCCCCCCNC(=O)[C@H]1C[C@H]2C(=O)N[C@@H](Cc3ccccc3)C(=O)N2[C@H]1c1ccc(O)cc1` here?
A: 4.21

Q: For `CCCCC(=C=CC[C@@H](O)c1ccc(OCCO)cc1)C[C@@H](O)COCc1ccccc1`, which z-score is on record?
A: 16.5 (active)

Q: With `O=C(O)[C@]1(Cc2ccccc2)N=C(c2ccc(OCCCO)cc2)O[C@@H]1c1ccccc1` as the compound, how does the z-score read?
A: 5.03

Q: Which z-score does the source give for `CC(C)C(=C=CC[C@@H](O)c1ccccc1OCCO)C[C@@H](O)COCc1ccccc1` here?
A: 6.77

Q: With `O=C1O[C@@H](c2ccccc2)[C@@H](c2ccccc2)N2[C@@H](c3ccc(O)cc3)[C@]3(C(=O)Nc4ccccc43)[C@@H](C(=O)Nc3nc4ccccc4s3)[C@H]12` as the compound, how does the z-score read?
A: 1.37

Q: With `O=C(N1CCCCC1)[C@@]1(Cc2ccccc2)COC(c2ccc(OCCCO)cc2)=N1` as the compound, how does the z-score read?
A: 20.9 (active)

Q: Which z-score does the source give for `CO[C@H]1O[C@H](CO)[C@@H](OC(=O)Nc2ccc(C(F)(F)F)cc2)[C@H](OC(=O)Nc2ccc3c(c2)OCO3)[C@H]1OC(=O)Nc1ccc2c(c1)OCO2` here?
A: 7.33

Q: With `COc1cc(CO)cc(I)c1O[C@H]1C=C(C(=O)NCCO)C[C@@H](NCc2ccccc2F)[C@@H]1O` as the compound, how does the z-score read?
A: 22.2 (active)

Q: Which z-score does the source give for `CCCNC(=O)[C@@]1(c2ccc([N+](=O)[O-])cc2)CC(=O)N(C2CCCCC2)[C@@H]1c1ccc(CO)cc1I` here?
A: 19.3 (active)

Q: Which z-score does the source give for `CCOC(=CC(=O)OC)CC(O)c1cccc(Cl)c1` (stereo unspecified) here?
A: 4.33

Q: With `Cc1ccc(S[C@]2(C(=O)NC(C)C)CC(=O)N(Cc3ccccc3C(F)(F)F)[C@@H]2c2ccc(CO)cc2I)cc1` as the compound, how does the z-score read?
A: 11.2 (active)

Q: Which z-score does the source give for `CO[C@H]1O[C@H](CO)[C@@H](OC(=O)c2ccc(Br)cc2)[C@@H]2OC(=O)[C@@H](Cc3ccc4ccccc4c3)C/C=C/C[C@H](Cc3ccc4ccccc4c3)C(=O)O[C@@H]12` here?
A: 2.52

Q: For `COC(=O)[C@@]1(Cc2ccc(OC)cc2)[C@H]2c3cc(C(=O)N(C)C)n(Cc4nc5ccccc5[nH]4)c3C[C@H]2CN1C(=O)c1ccccc1`, which z-score is on record?
A: 2.03

Q: With `COCCCNC(=O)[C@]1(Cc2ccccc2N=[N+]=[N-])N=C(c2ccc(OCCCO)cc2)O[C@@H]1c1ccccc1N=[N+]=[N-]` as the compound, how does the z-score read?
A: 30.8 (active)
